Experimental data published in PubChem BioAssay (Tox21).
Inconclusive results are not listed. A call without a number means that no potency is given here. The source made the active and inactive calls. Calls come from the whole dose curve. Positions of bridges follow the written chain, without caps; N, C: chain ends. Non-standard residues stand in square brackets, D forms with d. Residues, ends and D or L forms follow the SMILES beside them. hArg = N=C(N)NCCCC[C@H](N)C(=O)O; Mpa = O=C(O)CCS

Columns and labels:
[1] = molecular target: Acetylcholinesterase (Homo sapiens) (UniProt P22303); experiment: Acetylcholinesterase (AChE) small molecule antagonists: colormetric cell-based qHTS assay (AID 1347395); note: nearly all actives have a fitted effect of over 30% in size; note: potency is the fitted concentration of half-maximal effect
Sequence of Acetylcholinesterase (Homo sapiens) (P22303 whole entry, looked up): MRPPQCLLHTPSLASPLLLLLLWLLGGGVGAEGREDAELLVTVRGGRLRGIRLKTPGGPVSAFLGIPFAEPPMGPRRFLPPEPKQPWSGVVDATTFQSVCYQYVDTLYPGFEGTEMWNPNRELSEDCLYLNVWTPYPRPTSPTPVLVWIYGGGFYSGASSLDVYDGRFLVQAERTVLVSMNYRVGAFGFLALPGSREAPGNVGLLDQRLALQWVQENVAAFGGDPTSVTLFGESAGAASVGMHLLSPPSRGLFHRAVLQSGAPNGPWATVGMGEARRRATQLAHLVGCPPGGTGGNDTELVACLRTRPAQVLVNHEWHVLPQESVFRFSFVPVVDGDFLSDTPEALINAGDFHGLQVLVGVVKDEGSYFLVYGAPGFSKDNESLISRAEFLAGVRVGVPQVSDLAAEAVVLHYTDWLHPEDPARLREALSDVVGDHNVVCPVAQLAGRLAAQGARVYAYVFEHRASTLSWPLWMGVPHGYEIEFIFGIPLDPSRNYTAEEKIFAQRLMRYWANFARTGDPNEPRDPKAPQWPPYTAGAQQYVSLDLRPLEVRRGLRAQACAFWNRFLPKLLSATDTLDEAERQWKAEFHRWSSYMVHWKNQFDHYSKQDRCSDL
Method in brief: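 SH-SY5Y cells attached overnight, exposed to compound 30 min at 37 C, then given DTNB/acetylthiocholine; after 90 min at 37 C, colorimetric thiocholine read gives cellular AChE activity.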

[2] = molecular target: Acetylcholinesterase (Homo sapiens) (UniProt P22303); experiment: Acetylcholinesterase (AChE) small molecule antagonists: enzyme-based qHTS assay (AID 1347397); conditions: Potency: AChE enzyme activity inhibition; outcome: AChE enzyme activity inhibition; note: nearly all actives have a fitted effect of over 55% in size; note: potency is the fitted concentration of half-maximal effect
Method in brief: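 Enzyme inhibition was scored from DTNB-detected thiocholine formed by recombinant human AChE acting on acetylthiocholine. The 30 min compound preincubation and 10 min substrate reaction were both run at room temperature, with DMSO as vehicle control.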

[3] = molecular target: Acetylcholinesterase (Homo sapiens) (UniProt P22303); experiment: Acetylcholinesterase (AChE) small molecule antagonists: fluorescence cell-based qHTS assay (AID 1347398); conditions: Potency: AChE activity; outcome: AChE activity; note: nearly all actives have a fitted effect of over 50% in size; note: potency is the fitted concentration of half-maximal effect
Method in brief: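 Endogenous acetylcholinesterase of SH-SY5Y neuroblastoma cells is measured in situ. After overnight attachment and 30 min compound exposure, cells receive acetylthiocholine and Thiolite Green; fluorescence is read after 40 min at room temperature.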

[4] = molecular target: Acetylcholinesterase (Homo sapiens) (UniProt P22303); experiment: Acetylcholinesterase (AChE) small molecule antagonists: enzyme-based qHTS assay with human liver microsomes (AID 1347399); conditions: Potency: qHTS inhibition; outcome: qHTS inhibition; note: nearly all actives have a fitted effect of over 60% in size
Method in brief: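 Recombinant human AChE (50 mU/mL in the enzyme mix) and human liver microsomes (0.25 mg/mL final) were preincubated with compound and NADPH (0.25 mg/mL final) for 30 min at 37 C. Acetylthiocholine/DTNB was then added; thiocholine was read colorimetrically after 10 min at room temperature.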

Compound | Potency [1] | Potency [2] | Potency [3] | Potency [4] | activity, negative = inhibition [1] | activity change, negative = inhibition [2] | activity change, negative = inhibition [3] | activity change, negative = inhibition [4]
CC(C)(C)C(=O)OCOP(=O)(COCCn1cnc2c(N)ncnc21)OCOC(=O)C(C)(C)C | 30.9 µM (active) | 38.9 µM (active) | 13.8 µM (active) | inactive |  |  |  | 
CC1=C(C)C(=O)C(C(CCCCCC(=O)O)c2ccccc2)=C(C)C1=O (stereo not given) | inactive | inactive | inactive | inactive |  |  |  | 
O=C(O)CC(=O)O | inactive | inactive | inactive | inactive |  |  |  | 
NC(=O)[C@@H]1CSSCCC(=O)N[C@@H](CCCCN=C(N)N)C(=O)NCC(=O)N[C@@H](CC(=O)O)C(=O)N[C@@H](Cc2c[nH]c3ccccc23)C(=O)N2CCC[C@H]2C(=O)N1 ([Mpa][hArg]GDWPC-NH2; disulfide 1-7) | inactive | inactive | inactive | inactive |  |  |  | 
O=[N+]([O-])c1ccc(CO)cc1 | inactive | inactive | inactive | inactive |  |  |  | 
CCOC(=O)n1ccn(C)c1=S | inactive | inactive | inactive | inactive |  |  |  | 
CCCN(CCC)C(=O)SCC | inactive | inactive | inactive | inactive |  |  |  | 
C1COCCO1 | inactive | inactive | inactive | inactive |  |  |  | 
CC(C)=CCOC(=O)c1ccccc1 | inactive | inactive | inactive | inactive |  |  |  | 
OCCCCC(O)CO (stereo not given) | inactive | inactive | inactive | inactive |  |  |  | 
CN(C)[C@@H]1C(=O)C(C(N)=O)=C(O)[C@@]2(O)C(=O)C3=C(O)c4c(O)cccc4C[C@H]3C[C@@H]12 | inactive | inactive | inactive | inactive |  |  |  | 
NS(=O)(=O)c1cc2c(cc1Cl)NC(C1CC3C=CC1C3)NS2(=O)=O (stereo not given) | inactive | inactive | inactive | inactive |  |  |  | 
NCCOCCO | inactive | inactive | inactive | inactive |  |  |  | 
CC(=O)Nc1ccc(CC(=O)O)cc1 | inactive | inactive | inactive | inactive |  |  |  | 
Cc1cc(O)c(Cl)c(C)c1Cl | inactive | inactive | inactive | inactive |  |  |  | 
NCCc1ccn[nH]1 | inactive | inactive | inactive | inactive |  |  |  | 
O=C(O)Cn1c(=O)n(Cc2ccc(Br)cc2F)c(=O)c2ccc(Cl)cc21 | inactive | inactive | inactive | inactive |  |  |  | 
O=C(Nc1ccccc1)c1cc([N+](=O)[O-])ccc1Cl | inactive | inactive | inactive | inactive |  |  |  | 
N#Cc1nc(Cl)c(Cl)c(Cl)c1Cl | inactive | inactive | inactive | inactive |  |  |  | 
O=S(=O)(O)CO | inactive | inactive | inactive | inactive |  |  |  | 

Compound | Potency [1] | Potency [2] | Potency [3] | Potency [4] | activity, negative = inhibition [1] | activity change, negative = inhibition [2] | activity change, negative = inhibition [3] | activity change, negative = inhibition [4]
NC(N)=NCCC[C@H](N)C(=O)O |  |  |  |  | 5.24% [at 10.5 µM] (inactive) | -0.554% [at 10.5 µM] (inactive) | 6.4% [at 10.5 µM] (inactive) | -0.0087% [at 10.5 µM] (inactive)
CCCOc1ccc(S(=O)(=O)N2CCN(CC)CC2)cc1-c1nc2c(CC)n(Cc3ccccn3)nc2c(=O)[nH]1 | inactive | inactive | inactive | inactive |  |  |  | 
Nc1cc(N)cc(C(=O)O)c1 | inactive | inactive | inactive | inactive |  |  |  | 
CCCCC1C(=O)N(c2ccccc2)N(c2ccccc2)C1=O | inactive | inactive | inactive | inactive |  |  |  | 
CCOCCOCCOCC | inactive | inactive | inactive | inactive |  |  |  | 
[Cl][Sc]([Cl])[Cl] | inactive | inactive | inactive | inactive |  |  |  | 
CN1CCN(C2=Nc3cc(F)ccc3Cc3ccccc32)CC1 | inactive | inactive | inactive | inactive |  |  |  | 
CCN(CCCc1ccccc1)CCCc1ccccc1 | inactive | inactive | inactive | inactive |  |  |  | 
C=CC(=O)OCCCCCCCC | inactive | inactive | inactive | inactive |  |  |  | 
Cc1cccc(N)n1 | inactive | inactive | inactive | inactive |  |  |  | 
CC(C)(C)CC(C)(C)c1ccccc1O | inactive | inactive | inactive | inactive |  |  |  | 
CC(C)OC=O | inactive | inactive | inactive | inactive |  |  |  | 
Nc1ccc2c(c1)CN1C(=O)c3ccccc3C1=N2 |  |  |  |  | -3.06% [at 23.6 µM] (inactive) | 1.39% [at 23.6 µM] (inactive) | -15.4% [at 23.8 µM] (inactive) | 6.82% [at 23.6 µM] (inactive)
NC(=O)N(O)[C@@H]1COc2cc(OCc3ccccc3)ccc21 | inactive | inactive | inactive | inactive |  |  |  | 
Cn1cc(S(C)=O)c(=O)c2ccc(F)cc21 (stereo not given) | inactive | inactive | inactive | inactive |  |  |  | 
CCCCCCCCOc1ccc(C(=O)O)cc1 | inactive | inactive | inactive | inactive |  |  |  | 
C[C@H]1C[C@@H](O)CC(C)(C)C1 | inactive | inactive | inactive | inactive |  |  |  | 
CCC(=O)OC/C=C/c1ccccc1 | inactive | inactive | inactive | inactive |  |  |  | 
O=c1[nH]c(=O)n([C@H]2C[C@H](O)[C@@H](CO)O2)cc1C(F)(F)F | inactive | inactive | inactive | inactive |  |  |  | 
O=S(=O)(O)c1cc(O)c(O)c(S(=O)(=O)O)c1 | inactive | inactive | inactive | inactive |  |  |  | 

Compound | Potency [1] | Potency [2] | Potency [3] | Potency [4] | activity, negative = inhibition [1] | activity change, negative = inhibition [2] | activity change, negative = inhibition [3] | activity change, negative = inhibition [4]
COc1ccc([C@@H]2CC(=O)c3c(O)cc(O[C@@H]4O[C@H](CO[C@@H]5O[C@@H](C)[C@H](O)[C@@H](O)[C@H]5O)[C@@H](O)[C@H](O)[C@H]4O)cc3O2)cc1OC | inactive | inactive | inactive | inactive |  |  |  | 
CC(C)CCCCCOC(=O)CCS | inactive | inactive | inactive | inactive |  |  |  | 
Oc1ccc(Cl)c2cccnc12 | inactive | inactive | inactive | inactive |  |  |  | 
Cc1cccc(C)c1O | inactive | inactive | inactive | inactive |  |  |  | 
COc1ccccc1O | inactive | inactive | inactive | inactive |  |  |  | 
CCCCCCCCN(C)C | inactive | inactive | inactive | inactive |  |  |  | 
O=S(=O)(O)CCO | inactive | inactive | inactive | inactive |  |  |  | 
O=c1cc(-c2ccc(O)cc2)oc2cc(O)cc(O)c12 | inactive | inactive | inactive | inactive |  |  |  | 
CCOC(=O)C(=O)CCc1ccccc1 | inactive | inactive | inactive | inactive |  |  |  | 
ICCc1ccccc1 | inactive | inactive | inactive | inactive |  |  |  | 
CC/C=C\C/C=C\C/C=C\CCCCCCCC(=O)O | inactive | inactive | inactive | inactive |  |  |  | 
C1=C\CC/C=C\CC/1 | inactive | inactive | inactive | inactive |  |  |  | 
CC(CCO)CC(C)(C)C (stereo not given) | inactive | inactive | inactive | inactive |  |  |  | 
C=C[Si]1(C)O[Si](C)(C=C)O[Si](C)(C=C)O[Si](C)(C=C)O1 (stereo not given) | inactive | inactive | inactive | inactive |  |  |  | 
C[C@@H]1CC[C@@]2(OC1)O[C@H]1C[C@H]3[C@@H]4CC[C@H]5C[C@@H](O)CC[C@]5(C)[C@H]4CC(=O)[C@]3(C)[C@H]1[C@@H]2C |  |  |  |  | -3.52% [at 10.5 µM] (inactive) | -1.66% [at 10.5 µM] (inactive) | -1.2% [at 10.5 µM] (inactive) | -3.36% [at 10.5 µM] (inactive)
O=C(O)CSCC(=O)NC1CCSC1=O (stereo not given) | inactive | inactive | inactive | inactive |  |  |  | 
CC(=O)c1ccc2c(c1)N(CCCN(C)C)c1ccccc1S2 | inactive | inactive | inactive | inactive |  |  |  | 
CCCCCCCCCCCCCC[n+]1ccccc1 | 31.7 µM (active) | 56.4 µM (active) | 20 µM (active) | inactive |  |  |  | 
O=C(O)c1snc(Cl)c1Cl | inactive | inactive | inactive | inactive |  |  |  | 
CCCCC(O)/C=C(C)/C=C/C=C/C(=O)N1CCCC1=O (stereo not given) | inactive | inactive | inactive | inactive |  |  |  | 
